Pf Dd2 inh: blocks in vitro growth of P. falciparum Dd2 | Potency, µM (highest dose often 28.9 µM), for the others: top-dose activity, negative = inhibition, actives largely listed as inhibitors | P. falciparum Dd2 growth, SYBR Green, 72 h | AID 1347417 | 120,000 compounds, 4.3% hits; active means well fitted inhibition curve with a large enough effect;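 further: plate controls were DMSO vehicle for no effect and reference drug for full effect; nearly all actives have a fitted effect of over 65% in size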
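Readout: SYBR Green fluorescence, 485 nm excitation, 535 nm emission, after ~16 h lysis at 37C. Before that, Dd2-infected red cells (2.5% hematocrit) grew 72 h with compound, 29 uM top final concentration.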
Active calls of the source: *; i = inactive; [ ] = another dose, or the depositor's remark. This is one part of a sample in which hits are shown more often than they occur. Potency means the concentration at half of the fitted maximal effect.

SMILES	Pf Dd2 inh
Cc1cccc(CN2CCCCC23Cc2ccccc2CNC3=O)n1 (configuration not stated)	10µM*
CC(C)NC(=O)N1CCC2(CC1)CN(C(=O)CCCN)Cc1ccccc1O2	-6.0%
Cc1nc2c(c(-c3ccc(O)cc3)n1)CN(Cc1ccc(F)cc1)CC2	-5.8%
COc1ccc(C)cc1Nc1nc(N)c2cc(OC)c(OC)cc2n1	2.82µM*
Cn1cccc1C(=O)NCC1(C)CCOCC1	20.1%
CC(=O)c1cccc(NC(=O)Cn2c(Nc3cc(C)cc(C)c3)nc(C)cc2=O)c1	-59.7%
COc1ccc(CC(=O)N2CCC(Cc3nc(-c4ccc(F)cc4)no3)CC2)cc1	11.8%
CC(C(=O)NCc1ccccc1F)C1CCOCC1 (configuration not stated)	56.8%
c1ccc(CC2=NOC3(CCN(Cc4c[nH]c5ccccc45)CC3)C2)cc1	12.6µM*
CCS(=O)(=O)Nc1ccc(C2(C(=O)NC3CCCC3)CCC2)cc1	0.0%
CCNC(=O)N1C[C@H]2OC(=O)N(Cc3ccc(OC)c(OC)c3)[C@H]2C1	3.2%
CCOc1ccc(CCNCc2c(C(=O)O)n(Cc3ccc(C)cc3)c3cc(OC)ccc23)cc1	11.2µM*
O=C1NCCCCCCN(C(=O)COc2ccccc2)[C@H]2CCC[C@@H]12	-4.3%
COc1ccc(S(=O)(=O)N2CCC3(CC2)CC(CC(=O)NC2CC2)CCO3)cc1 (configuration not stated)	6.31µM*
COc1cccc(CNC(=O)CC2=C3CCCCC3NC2=O)c1OC (configuration not stated)	-12.9%
Cc1ccc(-c2nc3cccc(C)n3c2Nc2ccc3c(c2)OCO3)o1	-17.3%
O=C(Cn1c(=O)oc2ccccc21)NC1CCCN(CCCc2ccccc2)C1 (configuration not stated)	i
COc1ccc(C(=O)Nc2ccc3c(c2)CN(Cc2cc(F)cc(F)c2)C(=O)C(C)O3)cc1 (configuration not stated)	-13.7%
COc1ccc(-c2cc(-c3cn[nH]c3)c3cncn3c2)cn1	-17.0%[44.1 µM]
CC(C)N1C(=O)CO[C@H](c2ccc(NC(=O)c3ccc(C#N)cc3)cc2)[C@H]1CO	-9.4%[44.1 µM]
Cc1cc(C)c(NC(=O)Cn2c(=O)n(CC(=O)NCCc3ccccc3)c(=O)c3ccccc32)c(C)c1	15.3%
CN(C)[C@@H]1CN(C(=O)c2cccn2C)CC[C@]1(O)c1ccccc1	15.4%[5.79 µM]
COC(=O)c1cccc(-c2nc(C3CC(=O)N(c4ccc(F)c(Cl)c4)C3)no2)c1 (configuration not stated)	69.0%
Cc1noc(C2CC3(CCN(C(=O)COc4ccc(F)cc4)CC3)CN2C)n1 (configuration not stated)	-5.6%
Cn1cnc(S(=O)(=O)N2CCC[C@H](n3c(=O)n(C)c4cccnc43)C2)c1	-2.2%
SMILES	Pf Dd2 inh
COc1ccccc1/C=C/C(=O)Nc1nc2n(n1)C(c1ccc(F)cc1)C=C(c1ccccc1)N2 (configuration not stated)	10µM*
C=Cc1cccc(CN2CCCC3(CCNC3)C2)c1 (configuration not stated)	10µM*
Cc1cnc(C2CCC2)n1CC1CCN(C(=O)C(C)c2ccccc2)CC1 (configuration not stated)	8.91µM*
CCc1ccc(CNC(=O)c2cc3c(s2)-c2ccccc2OC3)cc1	11.0%
CN(Cc1cccnc1)c1nc2c(c(=O)[nH]1)CCN(Cc1cccc(F)c1)CC2	-5.3%[5.79 µM]
CCC(=O)N1CCc2c(C(=O)NCc3cc(C)ccc3C)cccc21	11.2µM*
Cc1ccc(C2Cn3nnc(C(=O)N4CCN(C(=O)c5ccc(F)cc5)CC4)c3CO2)cc1 (configuration not stated)	-0.3%
Cc1ccc(-n2ncc(C(=O)NCCN3CCCC3)c2C2CCN(C(=O)OC(C)(C)C)CC2)cc1C	i
CC1=NOC2(CCN(C(=O)c3ccccc3F)C2)C1 (configuration not stated)	-3.2%[44.1 µM]
CCC(=O)Nc1ccc2nc(SCCOc3cccc(C)c3)sc2c1	i
COc1cccc(N2CC3CCC(C2)N3CC(F)(F)F)n1	8.7%
COC[C@@H]1CN(S(=O)(=O)c2ccc(F)cc2)C[C@H]1c1nc(C)no1	2.9%
O=C(NCCOc1ccccc1)[C@@H]1C[C@@H](c2ccc(F)cc2)N([S+](=O)([O-])c2ccccc2)C1	i
Cn1ccc2c(C(=O)NCC3CCC(=O)N3)nc(-c3ccccc3C#N)cc21 (configuration not stated)	i
CN(C)c1ccc(CN2Cc3[nH]cnc3C[C@H]2C(=O)N2CCC(Cc3ccccc3)CC2)cc1	i
CC1CCN(C(=O)Cn2c(-c3cccs3)cc3cc(Cl)ccc32)CC1	-7.8%
O=C(Nc1ccc(Oc2ccccc2)cc1)N[C@H]1CO[C@H]2[C@@H]1OC[C@@H]2Nc1nccc(-c2cccc(F)c2)n1	-18.7%
CCCCS(=O)(=O)N1C[C@@H](COC)[C@H](C(N)=O)C1	-5.9%
COc1ccc(C(=O)N2CCN(C(=O)COc3ccc(Br)cc3)CC2)cc1OC	36.2%
O=C(N[C@H]1[C@H](O)[C@H](O)C[C@@H]1c1cccnc1)c1ccccn1	21.0%[44.1 µM]
CC1=C[C@@H](CNc2ccccn2)[C@H](C(C)C)C[C@H]1Cc1nnc(-c2cncn2C)o1	5.62µM*
COc1ccc(N2CC3CCC(C2)N3Cc2ccccc2)cc1	-10.7%
Cc1cccc(N2CCN(S(=O)(=O)c3cc(Br)cc4c3N(C(=O)C3CC3)CC4)CC2C)c1 (configuration not stated)	11.2µM*
CC1=C[C@@H](CNC(=O)c2cncnc2)[C@H](C(C)C)C[C@H]1Cc1nnc(-c2ccccc2F)o1	-4.6%
Cc1cc(C(F)(F)F)nn1CC(=O)N1CCCC(CO)CCNC(=O)CC1 (configuration not stated)	-5.7%
SMILES	Pf Dd2 inh
COc1ccc(-c2cc(-c3ccccc3)nc(SCC(=O)Nc3ccccc3F)c2C#N)cc1	21.7%
CCOCC(=O)N1CCC2(CC1)CC(N(Cc1ccc(F)cc1)C1CC1)CCO2 (configuration not stated)	-32.6%
CCCOc1ccc(C2C(=O)N(C3CCCCC3)CC(=O)N2C2CCCCC2)cc1OC (configuration not stated)	24.4%
O=C(c1cc2n(n1)CC(c1ccc(Cl)cc1)OC2)N1CCN(c2ccccc2)CC1 (configuration not stated)	i
O=C(NCCCN1CCCCC1)c1[nH]c2ccccc2c1Sc1ccc(Cl)cc1	i
Cc1ccc(C)c(N2CCN(C(=O)c3cnn(-c4ccccc4Cl)c3C3CCN(C(=O)OC(C)(C)C)CC3)CC2)c1	3.55µM*
Cc1ccc(C#N)c(-c2cc(NCc3cccnc3)nc3[nH]ccc23)n1	-23.6%
CCOCC(=O)N1CCC2(CC1)CC(Cc1nc(-c3ccncc3)no1)CCO2 (configuration not stated)	4.2%
O=C(COc1ccc(F)cc1)N1CCC2(CC1)NC(=O)N(c1ccc(F)cc1)N2	i
O=C(NCc1ccc(C(F)(F)F)cc1)C1CN(Cc2ccccc2)C(=O)N1 (configuration not stated)	-2.3%
CNC(=O)[C@H]1CN(Cc2ccccc2)C[C@H]1C(=O)O	i
COc1cccc(CC(=O)N2CCCC3(C2)NC(=O)N(Cc2cc(C)ccc2C)C3=O)c1 (configuration not stated)	16.1%
COc1ccc(Nc2c(-c3cc(Br)ccc3O)nc3ncccn23)cc1OC	1.26µM*
CN(Cc1cccnc1)c1nc2c(c(=O)[nH]1)CCN(Cc1ccc(Cl)c(F)c1)CC2	20.1%[5.79 µM]
COc1ccc(NC(=O)N[C@@H]2C=C[C@@H](c3c(C)nn(-c4ccc(C(C)C)cc4)c3C)C2)cc1	11.2µM*
CNCc1cn(C2CCN(Cc3c(OC)ccc(F)c3F)CC2)nn1	-21.6%

Source: PubChem (National Center for Advancing Translational Sciences (NCATS))
